# Measured values: PubChem BioAssay
# Key:
# [1] = tested on: Human papillomavirus type 1a protein E7 (residues 44-93); assay: small molecules binding HPV E7 44-93 – biochemical, small-molecule microarray, residues 44-93, 635 nm fluorescence, primary screen (AID 1108); settings: fluorescence 635 nm, higher = more signal;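 note: E7 fragment applied at 1 µg/mL in TBST for 1 h at 4 C; score combines spot fluorescence with its signal to noise ratio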
# [2] = hepatitis C replication reporter changes, two-sided – Huh7 cells, luciferase reporter, HCV replication inhibitor project, primary screen (AID 1109); settings: Huh7 HCV replicon luciferase reporter, 48 h; higher = more signal;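 note: huh7 hepatoma cells harbouring a luciferase neomycin HCV replicon reporter; luciferase luminescence as measure of HCV replicon replication; test concentration not given here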
# [3] = biological target: Left-right determination factor 2 (Homo sapiens) (UniProt O00292); assay: small molecules binding LEFTY2 protein – biochemical, small-molecule microarray, 635 nm fluorescence scan, primary screen (AID 1110); settings: higher = more signal
# Left-right determination factor 2 (Homo sapiens), sequence (O00292 whole entry, looked up): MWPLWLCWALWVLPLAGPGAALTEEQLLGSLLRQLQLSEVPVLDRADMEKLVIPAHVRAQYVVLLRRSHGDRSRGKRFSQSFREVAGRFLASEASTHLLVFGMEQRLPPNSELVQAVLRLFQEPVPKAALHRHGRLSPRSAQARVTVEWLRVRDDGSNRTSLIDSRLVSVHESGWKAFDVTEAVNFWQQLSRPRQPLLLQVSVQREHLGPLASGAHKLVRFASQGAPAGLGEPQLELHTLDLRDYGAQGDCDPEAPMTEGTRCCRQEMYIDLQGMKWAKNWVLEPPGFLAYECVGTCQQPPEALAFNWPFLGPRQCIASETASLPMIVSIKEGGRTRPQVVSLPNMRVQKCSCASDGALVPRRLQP
# [4] = biological target: Calmodulin-1 (Homo sapiens) (UniProt P0DP23); assay: small molecules binding calmodulin-1 with EGTA – biochemical, small-molecule microarray, Cy5-labelled CALM1, profiling panel (AID 1111); settings: Cy5-CALM1 binding fluorescence, higher = more signal;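 note: labelled calmodulin applied in Tris saline Tween buffer holding calcium plus EGTA and DTT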
# [5] = biological target: Calmodulin-1 (Homo sapiens) (UniProt P0DP23); assay: small molecules binding Ca-loaded calmodulin-1 – biochemical, small-molecule microarray, Cy5-labelled CALM1, plus calcium, artefact control for SMM control-protein annotation, profiling panel (AID 1112); settings: Cy5-CALM1 binding fluorescence, higher = more signal;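 note: score merges spot fluorescence with signal to noise from triplicate slides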
# [6] = probe aWnt5a binding to arrayed compounds – biochemical, biotinylated probe, 635/667 nm fluorescence, primary screen (AID 1113); settings: small-molecule microarray, higher = more signal;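 note: score merges 667 nm fluorescence intensity with signal-to-noise per printed feature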
# [7] = probe aShh binding to arrayed compounds – biochemical, biotinylated probe, 635/667 nm fluorescence, primary screen (AID 1114); settings: small-molecule microarray, higher = more signal;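 note: probe is biotin-labelled aShh protein from a stem cell growth factor screen; measures binding of labelled protein to compounds printed on the slide; score merges feature fluorescence at 667 nm with signal-to-noise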
# [8] = probe aNog binding to arrayed compounds – biochemical, biotinylated probe, 635/667 nm fluorescence, primary screen (AID 1115); settings: small-molecule microarray, higher = more signal;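 note: probe is biotinylated aNog protein used at 0.15 µg/mL for 1 h at 4 C; z-score combines 667 nm fluorescence of each spot with its signal to noise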
# [9] = biological target: Torsin-1A-interacting protein 1 (Homo sapiens) (UniProt Q5JTV8); assay: compound microarray binding of lysate hLAP1 – cell lysate, small-molecule microarray, COS7 lysate, 635/667 nm fluorescence, primary screen (AID 1116); settings: 635 nm fluorescence, higher = more signal
# Torsin-1A-interacting protein 1 (Homo sapiens), sequence (Q5JTV8 whole entry, looked up): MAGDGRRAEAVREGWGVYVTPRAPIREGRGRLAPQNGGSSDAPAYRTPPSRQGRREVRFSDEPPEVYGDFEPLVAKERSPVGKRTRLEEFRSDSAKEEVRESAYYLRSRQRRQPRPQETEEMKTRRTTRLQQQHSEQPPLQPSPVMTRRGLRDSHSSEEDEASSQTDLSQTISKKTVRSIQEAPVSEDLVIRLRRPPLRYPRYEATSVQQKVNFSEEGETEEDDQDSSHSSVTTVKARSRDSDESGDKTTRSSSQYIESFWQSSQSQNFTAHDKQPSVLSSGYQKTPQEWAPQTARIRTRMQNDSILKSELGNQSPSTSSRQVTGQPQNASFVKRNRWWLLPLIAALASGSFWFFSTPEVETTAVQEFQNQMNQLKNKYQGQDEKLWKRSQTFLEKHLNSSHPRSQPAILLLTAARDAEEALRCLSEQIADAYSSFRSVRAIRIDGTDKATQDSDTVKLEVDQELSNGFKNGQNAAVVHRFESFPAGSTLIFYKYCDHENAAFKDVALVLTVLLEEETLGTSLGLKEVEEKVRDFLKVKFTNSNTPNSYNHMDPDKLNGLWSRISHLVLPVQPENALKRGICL
# [10] = biological target: Alpha-bungarotoxin (Bungarus multicinctus) (UniProt P60615); assay: compounds binding labelled alpha-BTX control protein – biochemical, small-molecule microarray, Alexa647 label, 635/667 nm fluorescence, artefact control for SMM control protein annotation, profiling panel (AID 1117); settings: alpha-BTX-A647 binding fluorescence, higher = more signal
# Alpha-bungarotoxin (Bungarus multicinctus), sequence (P60615 whole entry, looked up): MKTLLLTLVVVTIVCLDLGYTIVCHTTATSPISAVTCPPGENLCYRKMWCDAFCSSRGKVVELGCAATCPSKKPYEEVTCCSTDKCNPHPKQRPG
SMILES,composite z-score [1],z-score [2],composite z-score [3],composite z-score [4],composite z-score [5],composite z-score [6],composite z-score [7],composite z-score [8],composite z-score [9],composite z-score [10]
CC(C)=CCCC(C)=CCON=C1[C@H]2CCn3c(=O)n(-c4ccccc4)c(=O)n3[C@H]2[C@H](O)[C@@H]2O[C@H]12,1.35,-3.17,0.802,-0.198,-0.807,-0.154,-0.102,-0.061,0.458,0.514
COC(=O)[C@H](C)NC(=O)CCC1CC(OC(=O)NCc2cccc3ccccc23)CC2(CCCC(COC(=O)NCCc3ccccc3OC)O2)O1 (stereo not given in full),1.39,-0.314,0.621,0.75,-0.37,-0.15,0.0141,0.0356,0.787,0.638
COC(=O)[C@H](C)NC(=O)CCC1CC(OC(=O)NCCc2ccc(F)cc2)CC2(CCCC(COC(=O)NCCc3ccccc3OC)O2)O1 (stereo not given in full),1.35,-0.466,0.638,0.48,-0.211,-0.0403,0.0141,0.177,0.195,0.434
CCOC(=O)[C@H](CC(C)C)NC(=O)CCC1CC(OC(=O)NCCc2ccc(F)cc2)CC2(CCCC(COC(=O)NCc3cccc4ccccc34)O2)O1 (stereo not given in full),0.548,-0.893,0.824,0.239,-0.364,-0.156,-0.237,-0.497,0.219,0.0466
O=C(NN=C1C[C@@H](O)[C@@H](O)[C@@H]2[C@@H]3C(=O)N(Cc4ccc5c(c4)OCO5)C(=O)[C@@H]3CC[C@@H]12)OCc1ccccc1,-0.189,-1.39,0.0764,-0.114,-0.103,-0.176,0.227,-0.0498,0.739,0.26
COC(=O)[C@H](C)NC(=O)CCC1CC(OC(=O)NCc2ccc3c(c2)OCO3)CC2(CCCC(COC(=O)NCCc3ccc(Cl)cc3)O2)O1 (stereo not given in full),0.536,-0.562,1.13,-0.209,-0.97,-0.0367,0.0893,-0.111,0.288,0.202
C=CC[C@@H]1C=C[C@H](ON=C2C[C@@H](O)[C@@H](O)[C@@H]3[C@@H]4C(=O)N(CC)C(=O)[C@@H]4CC[C@@H]23)[C@@H](CO)O1,-0.573,0.0355,0.13,-0.758,-0.777,-0.131,0.116,0.0541,-0.164,-1.03
COC(=O)[C@H](C)NC(=O)CCC1CC(OC(=O)NCc2cccc3ccccc23)CC2(CCCC(COC(=O)NCCC(C)C)O2)O1 (stereo not given in full),0.991,-0.243,0.449,-0.234,-0.371,-0.109,-0.147,-0.268,-0.228,-0.178
O=C(NN=C1C[C@@H](O)[C@@H](O)[C@@H]2[C@@H]3C(=O)N(c4ccc(F)cc4F)C(=O)[C@@H]3CC[C@H]12)OCc1ccccc1,1.35,-0.642,0.446,0.463,-0.235,-0.12,-0.0192,-0.406,0.747,0.555
CO[C@@H]1C=CCC(=O)N[C@@H](C)C(=O)OC[C@@H](NS(=O)(=O)c2ccc(C)cc2)[C@H](C)C=CCC(=O)OC[C@H]1C,-0.844,0.46,0.957,-0.062,-0.417,-0.18,0.0442,-0.0116,-0.159,-0.135
C#CCCCON=C1[C@H]2CCn3c(=O)n(Cc4cc5c(cc4Cl)OCO5)c(=O)n3[C@H]2[C@H](O)[C@@H]2O[C@H]12,0.493,0.113,0.711,-0.692,-1.22,-0.129,-0.273,-0.162,0.526,0.499
CC(C)CON=C1C[C@@H](O)[C@@H](O)[C@@H]2[C@@H]3C(=O)N(c4ccc(F)cc4F)C(=O)[C@@H]3CC[C@@H]12,0.463,-0.049,0.339,0.0012,-0.541,-0.0368,-0.279,-0.0563,0.142,0.421
COC(=O)CC=C[C@@H](C)[C@@H](C=NOC[C@@H](C)[C@H](OCc1ccccc1)C(C)C)NS(=O)(=O)c1ccc(C)cc1,-0.482,-1.44,0.21,-1.51,-1.26,-0.148,-0.0977,-0.541,0.161,-1.25
CC(C)=NOC[C@@H](O)[C@H]1O[C@@H]2OC(C)(C)O[C@@H]2[C@H]1O,0.855,0.674,0.989,0.0985,-0.29,0.163,0.0952,-0.191,0.243,0.154
CCOC(=O)CCN1C(=O)[C@H]2[C@H]3[C@H](O)[C@H](O)CC(=O)[C@@H]3CC[C@H]2C1=O,0.555,-0.408,0.657,0.0068,-0.135,-0.0924,-0.138,-0.252,0.597,0.321
CCN1C(=O)[C@H]2[C@@H]3C(=CC[C@H]2C1=O)C(=O)[C@H]1O[C@H]1[C@H]3O,0.53,-5.32,0.705,-0.575,-1.4,0.0559,-0.138,-0.144,0.282,0.0607
CCN1C(=O)[C@H]2[C@H]3[C@H](O)[C@H](O)CC(=NOC[C@@H](O)COCc4ccco4)[C@H]3CC[C@H]2C1=O,0.296,-0.389,1.41,-2.21,-2.59,-0.216,-0.2,-0.878,-0.0551,-0.441
CCOC(=O)[C@H](CC(C)C)NC(=O)CCC1CC(OC(=O)NCc2ccc3c(c2)OCO3)CC2(CCCC(COC(=O)NCCc3ccccc3OC)O2)O1 (stereo not given in full),1.31,-0.621,0.613,0.618,-0.375,-0.298,-0.0626,-0.41,0.389,0.556

SMILES,composite z-score [1],z-score [2],composite z-score [3],composite z-score [4],composite z-score [5],composite z-score [6],composite z-score [7],composite z-score [8],composite z-score [9],composite z-score [10]
CC(=O)OC[C@H]1O[C@H](CC=NOCC[C@@H]2C=C[C@H](OC(C)=O)[C@@H](COC(C)=O)O2)C=C[C@@H]1OC(C)=O,1.02,0.111,0.888,-0.981,-0.171,-0.001,-0.0904,-0.216,-0.0873,0.408
COC(=O)[C@@H]1CC[C@H](C)[C@@H](c2ccc(C)cc2)N1C(=O)c1ccc(C=NOC[C@H]2O[C@H](c3ccccc3)C=C[C@@H]2Oc2ccc(OC)cc2)cc1,0.404,-0.739,0.35,-0.156,-0.551,0.0104,-0.234,0.0498,1.18,0.304
CCc1cc2c(nc1CC)CCN(CCC(C)=NOCC[C@@H]1C=C[C@H](OC(C)=O)[C@@H](COC(C)=O)O1)C2,1.11,-0.879,0.879,-0.307,-1.2,0.0209,-0.167,-0.4,1.01,0.147
CCCCOC(OCCCC)C(O)CSc1ccc2ccccc2c1 (stereo not given),0.711,0.0395,0.64,-0.24,-0.19,-0.0441,0.171,-0.0281,0.506,0.086
CC(=O)OC[C@H]1O[C@@H](ON=C(C)C)[C@H](OC(C)=O)[C@@H](OC(C)=O)[C@@H]1OC(C)=O,-2.02,-0.563,0.207,-0.862,-0.678,-0.0459,-0.13,-0.345,-0.958,-1.3
CC(CCC(=O)OC[C@H]1O[C@H](C#Cc2ccccc2)C=C[C@@H]1Oc1ccc(C)cc1)=NOC(C)CN1CCCc2nc(C)c(C)cc21 (stereo not given in full),1.21,-0.456,0.447,0.687,-0.0954,-0.0944,-0.0146,0.125,0.132,0.898
C=CC[C@@H]1C=C[C@H](ON=C(C)CCN2CCCCc3nc(C)c(C)cc32)[C@@H](CO)O1,0.322,-0.197,1.25,-0.937,-1.72,-0.0276,0.0684,-0.444,0.533,-0.102
C[C@@H]1CC[C@H]2C(=O)O[C@@H](COc3ccc(C(C)(C)C)cc3)CN2[C@H]1c1ccc(Br)cc1,0.269,-0.157,0.193,-0.543,-0.229,-0.0704,-0.214,0.0762,0.0021,0.315
O=C1[C@H]2[C@H]3[C@H](O)[C@H](O)CC(=NO[C@@H]4O[C@H](CO)[C@@H](O)[C@H](O)[C@H]4O)[C@H]3CC[C@H]2C(=O)N1C[C@@H]1CCCO1,-0.429,-0.232,0.399,-0.551,-1.1,-0.118,-0.117,-0.379,-0.367,-0.0473
COC(=O)CC=C[C@@H](C)[C@@H](C=NOC(C)CN1CCCCc2nc(C)c(C)cc21)NS(=O)(=O)c1ccc(C)cc1 (stereo not given in full),0.241,0.0814,0.614,-0.344,-1.27,-0.158,0.0144,0.0567,0.0017,0.363
CO[C@@H]1[C@H](O)CO[C@H]1C=Cc1ccccc1,0.258,-0.696,0.509,-0.0028,-0.144,0.0078,-0.16,-0.0563,0.0195,0.241
CON(C)C(=O)c1nnc2c(n1)[nH]c1ccccc12,-0.186,2.27,0.414,-0.15,-0.229,-0.148,-0.23,-0.33,2.14,0.573
COc1ccc(COC(=O)NN=C2C[C@@H](O)[C@@H](O)[C@@H]3[C@@H]4C(=O)N([C@@H](C)c5ccccc5)C(=O)[C@@H]4CC[C@@H]23)cc1,-0.372,0.426,0.609,-0.213,-0.392,-0.169,0.0121,-0.288,0.51,0.0288
CCN1C(=O)[C@H]2[C@H]3[C@H](O)[C@H](O)CC(=NOC[C@@H](O)[C@H]4O[C@@H]5OC(C)(C)O[C@@H]5[C@H]4O)[C@@H]3CC[C@H]2C1=O,-0.629,-0.299,0.484,-0.154,-0.324,-0.096,-0.0289,-0.0733,-0.209,0.0203
O=C1C2=CC[C@H]3C(=O)N(c4ccc(F)cc4F)C(=O)[C@H]3[C@H]2[C@H](O)[C@@H]2O[C@H]12,0.356,-0.155,0.662,-0.232,-0.773,-0.206,-0.352,-0.553,0.335,0.455
CCOC(=O)[C@H](Cc1ccccc1)NC(=O)CCC1CC(OC(=O)NCCc2ccc(F)cc2)CC2(CCCC(COC(=O)NCCC(C)C)O2)O1 (stereo not given in full),1.4,-0.833,0.676,-0.0594,-0.478,-0.164,-0.253,-0.0524,0.523,0.633
COc1ccc(OC[C@@H](CO)OC)cc1,0.0047,-0.719,0.178,-0.584,-0.671,-0.244,0.0639,-0.0448,0.551,0.0276
